# Measurements as given in PubChem BioAssay.
# A number with no mark means an inactive call. Calls of active or inactive are those of the source. Rule as the data show it, unless noted: active = inhibition above about 33%; inactive = the rest.
# Biological target: Steroidogenic factor 1 (Homo sapiens) (UniProt Q13285)
# Assay: SF1 (NR5A1) inverse agonists, counter-screen for LRH-1 inverse agonist project, cell-based, luminescence, high throughput (AID 651614; in the data active = inhibition above about 44%;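 also: cells cotransfected with StAR promoter reporter and SF1 expression vector; 0% = vehicle on cells with receptor and 100% = vehicle on cells lacking receptor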)
# Conditions: cell-based SF1 luciferase reporter, at 3.6 µM, active compounds read high
# Steroidogenic factor 1 (Homo sapiens), sequence (Q13285 whole entry, looked up): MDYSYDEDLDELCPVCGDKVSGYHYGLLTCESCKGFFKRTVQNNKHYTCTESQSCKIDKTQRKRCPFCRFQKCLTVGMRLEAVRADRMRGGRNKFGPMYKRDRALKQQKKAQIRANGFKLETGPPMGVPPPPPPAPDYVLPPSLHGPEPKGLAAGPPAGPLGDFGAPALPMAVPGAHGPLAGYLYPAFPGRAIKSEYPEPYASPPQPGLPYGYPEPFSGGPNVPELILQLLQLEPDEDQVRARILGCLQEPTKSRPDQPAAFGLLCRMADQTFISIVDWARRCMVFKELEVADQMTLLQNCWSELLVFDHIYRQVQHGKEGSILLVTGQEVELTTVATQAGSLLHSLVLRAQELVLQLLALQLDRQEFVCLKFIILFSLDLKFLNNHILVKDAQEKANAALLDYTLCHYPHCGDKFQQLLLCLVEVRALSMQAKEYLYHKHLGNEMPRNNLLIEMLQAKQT
row,Compound,inhibition
1,COc1ccc(OCCNC(=O)C2(C)CCN2Cc2ccc3ccccc3c2)cc1 (configuration not stated),43.2% (active)
2,N#Cc1ccc(NC(=O)COc2ccc(-n3cnnn3)cc2)cc1,35.9%
3,Cc1cc(C)c2sc(NC(=O)c3ccc([N+](=O)[O-])o3)nc2c1,53.5% (active)
4,Cc1ccc(CNC(=O)COc2ccc(C(=O)c3ccc(F)cc3)cc2)cc1,35.8%
5,COc1ccc(NC(=O)Cn2nnc(C(=O)Nc3ccccc3C)c2N)cc1,37.6%
6,CCC(c1nnnn1-c1c(C)cccc1C)N1CCN(c2ccc(C(F)(F)F)cc2[N+](=O)[O-])CC1 (configuration not stated),5.25%
7,c1ccc(-n2nnnc2-c2cccc3ccccc23)cc1,62.6% (active)
8,Cc1cc(OCC(=O)Nc2nccs2)c2c(C)cc(=O)oc2c1,55.3% (active)
9,CCCc1nc(SCC(=O)c2ccc(F)cc2)c2ccccc2n1,55.7% (active)
10,O=C(N/N=C/c1ccc([N+](=O)[O-])s1)c1ccccc1Br,65.3% (active)
11,NNC(=O)C(Cc1ccc(O)cc1)N1Cc2ccccc2C1=O (configuration not stated),29.4%
12,Cc1ccc(/C=C/S(=O)(=O)NCC(=O)OCC(=O)Nc2c(F)cccc2F)cc1,55.4% (active)
13,Cc1ccc(C)c(-c2cc(C(=O)N/N=C/c3cccnc3)c3ccccc3n2)c1,44.9% (active)
14,O=C(COc1ccc2c3c(c(=O)oc2c1)CCCC3)NCCCN1CCOCC1,45% (active)
15,Cc1ccnc2nc(C(=O)OCC(=O)Nc3ccc([N+](=O)[O-])cc3Br)nn12,32.1%
16,CN(C)c1ccc(NC(=O)CN2CCC(NC(=O)C3CCCCC3)CC2)cc1,54.1% (active)
17,O=C(CN1C(=O)NC2(CCCCCC2)C1=O)Nc1ccc([N+](=O)[O-])cc1,59.6% (active)
18,CN(C)c1ccc(C(=O)OCC(=O)Nc2ccc(N3CCOCC3)cc2)cc1,55.8% (active)
19,Cc1onc(-c2c(F)cccc2Cl)c1C(=O)c1ccccc1O,49.1% (active)

# System: not listed separately
# Assay: VP16 transactivation reporter inhibitors, counter-screen for LRH-1 inverse agonist project, cell-based, luminescence, high throughput (AID 651615)
# Conditions: Gal4-VP16 luciferase reporter cells, at 3.6 µM, active compounds read high
row,Compound,inhibition
1,Cc1onc(-c2c(F)cccc2Cl)c1C(=O)O/N=C(\N)c1ccc([N+](=O)[O-])o1,-7.18%
2,COc1ccc(CCNC(=O)CSc2nn3c(=O)c(C)nnc3s2)cc1OC,-10.1%
3,Nc1ccccc1Nc1ccncc1[N+](=O)[O-],-1.54%
4,CCOC(=O)c1cc2sccc2n1CC(=O)Nc1ccc2c(c1)OCCO2,-2.96%
5,COc1cc2c(cc1OC)CN(C(=O)CN1C(=O)NC3(CCC(C)CC3)C1=O)CC2 (configuration not stated),7.61%
6,CCc1cc(=O)oc2c(C)c(OCC(=O)NC3CC(C)(C)NC(C)(C)C3)ccc12,3.79%
7,O=[N+]([O-])c1ccc(N2CCCCC2)nc1N1CCCCC1,13.4%
8,O=C(COc1cccc2c1CCNC2=O)Nc1cccc(C(F)(F)F)c1,-20.7%
9,Cc1ccc(SCC(=O)Nc2ccc(N3CCOCC3)cc2)cc1C,-10.5%
10,CC(=O)Nc1ccc(NC(=O)COC(=O)Cc2c[nH]c3ccccc23)cc1,-15.3%
11,N#CCCn1cc(/C=N/NC(N)=S)c(-c2ccc(-c3ccccc3)cc2)n1,-9.84%
12,OCCCNc1c2ccccc2nc2ccccc12,96.4% (active)
13,CC1(C)CC(=O)C=C(c2ccc3ncccc3c2)C1,14.3%
14,COc1cc(NC(=O)CN2C(=O)NC(c3ccccc3)(c3ccccc3)C2=O)c(C)cc1[N+](=O)[O-],9.47%
15,O=C(COc1ccc(S(=O)(=O)N2CCCC2)cc1Cl)NCc1ccc2c(c1)OCO2,2.14%
16,Cc1csc(=O)n1CCC(=O)OCC(=O)Nc1ccc(N2CCOCC2)cc1,-3.02%
17,COc1ccc(OCCNC(=O)C2(C)CCN2Cc2ccc3ccccc3c2)cc1 (configuration not stated),1.36%
18,N#Cc1ccc(NC(=O)COc2ccc(-n3cnnn3)cc2)cc1,-2.83%
19,Cc1cc(C)c2sc(NC(=O)c3ccc([N+](=O)[O-])o3)nc2c1,-7.08%
20,Cc1ccc(CNC(=O)COc2ccc(C(=O)c3ccc(F)cc3)cc2)cc1,-11.9%
21,COc1ccc(NC(=O)Cn2nnc(C(=O)Nc3ccccc3C)c2N)cc1,9.36%
22,CCC(c1nnnn1-c1c(C)cccc1C)N1CCN(c2ccc(C(F)(F)F)cc2[N+](=O)[O-])CC1 (configuration not stated),10%
23,c1ccc(-n2nnnc2-c2cccc3ccccc23)cc1,23%
